The source of these data is PubChem BioAssay (NCATS).

Results filed as inconclusive are left out. Values without a mark were called inactive. Calls of active or inactive are those of the source. Calls come from the whole dose curve; as a rule, active = well fitted curve in the direction sought with a large enough effect; inconclusive = small, poorly fitted or top-dose-only effect, or another doubt; inactive = no such curve, though single readings can be large; an effect the other way counts as inactive or inconclusive.

The nature of assay [1]: Quantitative High-Throughput drug screen in 47 multiple myeloma cell lines against the NCATS MIPE library collection: KMS27_JCRB cell viability assay (AID 1918970). Note: nearly all actives have a fitted effect of over 30% in size. Note: potency is the fitted concentration of half-maximal effect. The procedure, abridged:
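ATP-based viability (CellTiter-Glo luminescence) is measured in cells treated 48 h with approved and investigational drugs at 37 °C. Controls are DMSO-only wells for full viability and media-only wells for none.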

Assay [2] can be described thus: Quantitative High-Throughput drug screen in 47 multiple myeloma cell lines against the NCATS MIPE library collection: KMS12BM_JCRB cell viability assay (AID 1918971). Note: nearly all actives have a fitted effect of over 35% in size. Note: potency is the fitted concentration of half-maximal effect. The method, boiled down: (§1)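 Luminescent ATP measurement with CellTiter-Glo gives viability, scaled between DMSO-only wells (100%) and media-only wells (0%). Cells, 500 per well, faced library compounds for 48 hours at 37C.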

Assay [3] is described as follows: Quantitative High-Throughput drug screen in 47 multiple myeloma cell lines against the NCATS MIPE library collection: KMS12PE_JCRB cell viability assay (AID 1918972). For viability: series mostly up to about 46 µM. Note: nearly all actives have a fitted effect of over 30% in size. Note: potency is the fitted concentration of half-maximal effect. The procedure, abridged:
as §1

A short description of assay [4]: Quantitative High-Throughput drug screen in 47 multiple myeloma cell lines against the NCATS MIPE library collection: KMS26_JCRB cell viability assay (AID 1918975). Note: potency is the fitted concentration of half-maximal effect; nearly all actives have a fitted effect of over 45% in size. The method, boiled down: as §1
Assay [5] can be described thus: Quantitative High-Throughput drug screen in 47 multiple myeloma cell lines against the NCATS MIPE library collection: MOLP8_DSMZ cell viability assay (AID 1918977). Note: nearly all actives have a fitted effect of over 45% in size. Note: potency is the fitted concentration of half-maximal effect. The procedure, abridged: (§2)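 qHTS format: cells plated (500/well), pin-dosed with MIPE 4.0 compounds, kept 48 h at 37 °C. Readout was CellTiter-Glo luminescence, median RLU.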
Assay [6] is described as follows: Quantitative High-Throughput drug screen in 47 multiple myeloma cell lines against the NCATS MIPE library collection: NCIH929_DSMZ cell viability assay (AID 1918978). Note: nearly all actives have a fitted effect of over 35% in size. Note: potency is the fitted concentration of half-maximal effect. The method, boiled down: as §2
Assay [7] is described as follows: Quantitative High-Throughput drug screen in 47 multiple myeloma cell lines against the NCATS MIPE library collection: OCIMY1_PLB cell viability assay (AID 1918979). For viability: series mostly up to about 46 µM. Note: nearly all actives have a fitted effect of over 35% in size. Note: potency is the fitted concentration of half-maximal effect. The method, boiled down: as §2
Assay [8] can be described thus: Quantitative High-Throughput drug screen in 47 multiple myeloma cell lines against the NCATS MIPE library collection: MM1R_ATCC cell viability assay (AID 1918981). Note: nearly all actives have a fitted effect of over 35% in size. Note: potency is the fitted concentration of half-maximal effect. The method, boiled down:
as §2

Assay [9] is described as follows: Quantitative High-Throughput drug screen in 47 multiple myeloma cell lines against the NCATS MIPE library collection: LP1_DSMZ cell viability assay (AID 1918982). Note: nearly all actives have a fitted effect of over 35% in size. Note: potency is the fitted concentration of half-maximal effect. The procedure, abridged: as §2
Assay [10] in a line: Quantitative High-Throughput drug screen in 47 multiple myeloma cell lines against the NCATS MIPE library collection: L363_DSMZ cell viability assay (AID 1918984). Note: nearly all actives have a fitted effect of over 40% in size. The method, boiled down:
as §2

Assay [11] is described as follows: Quantitative High-Throughput drug screen in 47 multiple myeloma cell lines against the NCATS MIPE library collection: OPM1_PLB cell viability assay (AID 1918989). Note: nearly all actives have a fitted effect of over 40% in size. Note: potency is the fitted concentration of half-maximal effect. The procedure, abridged:
as §2

Assay [12] can be described thus: Quantitative High-Throughput drug screen in 47 multiple myeloma cell lines against the NCATS MIPE library collection: KMS20_JCRB cell viability assay (AID 1918973). Note: nearly all actives have a fitted effect of over 45% in size. Note: potency is the fitted concentration of half-maximal effect. The procedure, abridged: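 Viability readout: CellTiter-Glo luminescence following 5 min room-temperature incubation with reagent. Prior exposure: 48 h, 37C, humidified 5% CO2, 500 cells per well.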
A short description of assay [13]: Quantitative High-Throughput drug screen in 47 multiple myeloma cell lines against the NCATS MIPE library collection: MM1S_ATCC cell viability assay (AID 1918980). Note: nearly all actives have a fitted effect of over 45% in size. Note: potency is the fitted concentration of half-maximal effect. The procedure, abridged:
as §2

Assay [14] is described as follows: Quantitative High-Throughput drug screen in 47 multiple myeloma cell lines against the NCATS MIPE library collection: OCIMY5_PLB cell viability assay (AID 1918988). Note: nearly all actives have a fitted effect of over 65% in size. Note: potency is the fitted concentration of half-maximal effect. The procedure, abridged: as §2
A short description of assay [15]: Quantitative High-Throughput drug screen in 47 multiple myeloma cell lines against the NCATS MIPE library collection: KMS28PE_JCRB cell viability assay (AID 1918983). Note: nearly all actives have a fitted effect of over 35% in size. Note: potency is the fitted concentration of half-maximal effect. The method, boiled down: as §2
Assay [16] is described as follows: Quantitative High-Throughput drug screen in 47 multiple myeloma cell lines against the NCATS MIPE library collection: KMS34_JCRB cell viability assay (AID 1918985). Note: potency is the fitted concentration of half-maximal effect; nearly all actives have a fitted effect of over 40% in size. The method, boiled down:
as §2

A short description of assay [17]: Quantitative High-Throughput drug screen in 47 multiple myeloma cell lines against the NCATS MIPE library collection: OCIMY7_PLB cell viability assay (AID 1918987). Note: potency is the fitted concentration of half-maximal effect; nearly all actives have a fitted effect of over 65% in size. The method, boiled down: as §2
Assay [18] in a line: Quantitative High-Throughput drug screen in 47 multiple myeloma cell lines against the NCATS MIPE library collection: SKMM1_PLB cell viability assay (AID 1919863). The settings on record: SKMM1 myeloma viability, CellTiter-Glo ATP, 48 h; viability: stronger effect = lower value. The method, boiled down:
as §2
(Cellular ATP, detected with luciferase, serves as a proxy for viable cell number.)

For `NC(CO)C(=O)NNCc1ccc(O)c(O)c1O` (stereo unspecified), the Potency entry in [1], in assay [3], in [6], in [10] and in assay [11] was “inactive” throughout. Besides, the Potency was 20.9 µM (active) in assay [2]; 33.2 µM (active) in [4]; 10.5 µM (active) in assay [5]; 26.4 µM (active) in [7]; 11.8 µM (active) in assay [8]; 20.9 µM (active) in assay [9].

For the molecule `CN1CCC(=C2c3ccccc3C=Cc3ccccc32)CC1`, the Potency in [1] is 23.5 µM (active); in assay [3] it was 20.9 µM (active); in [12] it was 9.35 µM (active); in assay [6], 5.9 µM (active); in assay [13], 14.8 µM (active); in assay [8] it was 23.5 µM (active). For the same molecule, the Potency in assay [14] and in assay [11] was 18.7 µM (active) each time.

On to `CC[C@@]1(O)C(=O)OCc2c1cc1n(c2=O)Cc2cc3c(CN(C)C)c(O)ccc3nc2-1`, for which the Potency in assay [1] was 0.0833 µM (active); in assay [2] it was 1.87 µM (active); in assay [3], 2.64 µM (active); in assay [12] it was 0.235 µM (active); in assay [5] it was 1.32 µM (active); in assay [6] it was 0.743 µM (active). Also, the Potency was 13.2 µM (active) in assay [7]; 0.166 µM (active) in [13]; 0.166 µM (active) in [8]; 13.2 µM (active) in assay [9]; 0.935 µM (active) in assay [15]; 3.32 µM (active) in assay [16]. In addition, the Potency in assay [17] was 0.148 µM (active); in assay [14], 5.9 µM (active); in [11] it was 9.35 µM (active); in assay [18], 3.32 µM (active).

For the molecule `COc1ccc(C2CNC(=O)C2)cc1OC1CCCC1` (stereo unspecified), the Potency entry in [2], in assay [3], in [12], in [5], in assay [6] and in assay [7] was “inactive” throughout. For the same molecule, the Potency result in assay [8], in assay [9], in [15], in [10] and in [11] was “inactive” each time.

As for `CN(C)CCOC(c1ccccc1)c1ccccc1`, the Potency result in assay [1], in assay [2], in [8], in assay [9] and in assay [15] was “inactive” throughout. The results for the Potency in assay [12] and in assay [13] were 18.7 µM (active) and 10.5 µM (active), respectively.

On to `CN(C)CCC=C1c2ccccc2C=Cc2ccccc21`, for which the Potency entry in assay [1], in assay [3], in [6], in [7] and in assay [10] was “inactive” throughout. For the same molecule, the Potency in assay [2] is 1.48 µM (active); in assay [12], 14.8 µM (active); in assay [8] it was 18.7 µM (active); in [15], 16.6 µM (active); in assay [14] it was 14.8 µM (active); in assay [11], 18.7 µM (active).

For `CC(C)Cc1ccc(C(C)C(=O)O)cc1` (stereo unspecified), the Potency entry in assay [1], in [5], in assay [6], in [7], in [13] and in [8] was “inactive” each time. For the same molecule, the Potency entry in assay [9], in assay [15], in [10], in [14] and in assay [11] was “inactive” each time.

Take `COc1ccc2[nH]cc(CCNC(C)=O)c2c1`: the Potency entry in [1], in assay [2], in assay [3], in assay [12], in assay [5] and in [6] was “inactive” each time. For the same molecule, the Potency result in [7] and in [15] was “inactive” each time. Besides, the values for the Potency in assay [4], in assay [13] and in assay [8] were 9.35 µM (active), 0.372 µM (active) and 5.26 µM (active), respectively.
